In PubChem BioAssay (NCATS):
Records with an inconclusive call do not appear. Where a call stands in place of a potency, no number is given. The source made the active and inactive calls. Calls follow the shape of the dose curve; as a rule, active = well fitted inhibition curve with a large enough effect; inconclusive = small, poorly fitted or top-dose-only effect; inactive = flat fitted curve, though single readings scatter.

Assay: qHTS to identify inhibitors of the type 1 interferon - major histocompatibility complex class I in skeletal muscle: primary screen against the NCATS LOPAC collection (AID 1347405);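 also: lytic HiBiT luminescence reporting HLA-B protein level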
Settings: iHSKM muscle cells, IFN-b-induced MHC-I HiBiT luminescence, 24 h; series mostly up to 45.9 µM
Description: Assay Submitter (PI): Travis B. Kinder Ph.D. & James Inglese Ph.D.
Assay Development and Screening Technology Laboratory (ADST)
National Center for Advancing Translational Sciences (NCATS), Rockville, MD
National Institute of Health (NIH), Bethesda, Maryland
Idiopathic inflammatory myopathies, collectively referred to as myositis, are a group of rare autoimmune diseases characterized by skeletal muscle inflammation, weakness, and usually accompanied by systemic pathologies of the skin, lungs, or vasculature. Current immunosuppressive therapies and glucocorticoids are often not curative and are accompanied by harsh side effects, especially in children with juvenile myositis. We initiated a drug repurposing and development program to identify more targeted, less toxic therapeutics to treat myositis. Although its cause is not known, muscle from a subset of patients have an abundance of the inflammatory type 1 interferon (IFN) and a down-stream product major histocompatibility complex class I (MHC class I), which are both thought to contribute to damage and weakness. We conducted quantitative high throughput screening on 6,576 compounds (4,679 unique) through a series of cell-based assays to identify those that inhibit the IFN-stimulated expression of MHC class I in muscle precursor cells (myoblasts). The compound identification and evaluation strategy utilized a primary screen with reporter-tagged MHC class I in genome-engineered myoblasts, ATP content counter screen for viability, HLA-ABC immunofluorescence secondary screen, and HLA-B RT-qPCR tertiary screen.
The primary screen utilized CRISPR/Cas9 genome-engineering of immortalized human myoblasts, C25cl48, where a pro-luminescent reporter HiBit was fused to the C-terminus of endogenous MHC class I allele HLA-B*08:01 (HLA-B HiBit myoblasts). HiBit is an 11 amino acid fragment of NanoLuc luminescent reporter (Promega Corporation), and when complexed to the larger LgBit fragment, the reconstituted enzyme produces light in the presence of furimazine substrate (Schwinn et al., 2018). Briefly, HLA-B HiBit myoblasts were plated into 1536-well plates, treated with 4.0 ng/ml human IFN-beta and 1,280 compounds from the Library of Pharmacologically Active Compounds 1280 library (LOPAC1280, Sigma Aldrich) in a 7-point, 1:4.3 titration with a high final concentration of 46 uM. After 24 hrs of treatment, cells were assayed by Nano-Glo HiBiT Lytic Detection System (Promega) and luminescence measured by a ViewLux 1430 Ultra HTS (Perkin Elmer).
Schwinn MK, Machleidt T, Zimmerman K, Eggers CT, Dixon AS, Hurst R, Hall MP, Encell LP, Binkowski BF, Wood K V. 2018. CRISPR-Mediated Tagging of Endogenous Proteins with a Luminescent Peptide. ACS Chem Biol 13:467-474. doi:10.1021/acschembio.7b00549
PROTOCOL TABLE (as described by Inglese et al., 2007)
SEQUENCE No. (e.g., 1, 2, 3, etc.); […] (e.g., Cells, Incubation, Reagent, etc.); VALUE; DESCRIPTION
1a; Cells; 5 uL; Use a Multidrop Combi (Thermo Scientific) to seed 350 cells/well into nine Greiner 1536 well white/solid bottom, high base, TC plates in 5 ul/well of iHSKM growth medium (GM) without dexamethasone into columns 1+2. Add metal lids with gas-exchange holes
1b; Cells; 5 uL; Use a Multidrop Combi (Thermo Scientific) to seed 350 cells/well into nine Greiner 1536 well white/solid bottom, high base, TC plates in 5 ul/well of iHSKM GM without dexamethasone + 4 ng/ml IFN-b into columns 3 - 48. Add metal lids with gas-exchange holes
2; Incubate; 1 hr; Incubate at 37 C, 5% CO2, 95% RH
3; Compounds; 23 nl; Use Pin Tool (Wako) to transfer DMSO control, ruxolitinib IFN-b inhibitor control [High Concentration = 80 uM final, 16-pt, 1:2 in duplicate], and library compounds in DMSO
4; Incubate; 24 hrs; Incubate at 37 C, 5% CO2, 95% RH
5; Dispense; 2.5 ul; Use BioRAPTR FRD (Beckman Coulter) to add HiBit lytic reagent
6; Incubate; 10 min; Incubate in the dark at ambient temperature for lysis
[…]
Potency is read from the fitted curve at half-maximal effect.

SMILES	Potency
C[C@@H](c1ncncc1F)[C@](O)(Cn1cncn1)c1ccc(F)cc1F	inactive
O=C(c1ccccc1)c1ccc2n1CCC2C(=O)O (stereo unspecified)	inactive
CN(C)C(=O)[C@H](O)[C@H](Cc1ccccc1)NC(=O)c1cc2cc(Cl)ccc2[nH]1	inactive
Clc1ccc2c(N3CCN(CCCN4CCN(c5ccnc6cc(Cl)ccc56)CC4)CC3)ccnc2c1	inactive
CN(C)CCCC1(c2ccc(F)cc2)OCc2cc(C#N)ccc21 (stereo unspecified)	inactive
COc1cc2c(cc1OC)C1CC(=O)C(CC(C)C)CN1CC2 (stereo unspecified)	inactive
Cc1c(OCC(F)(F)F)ccnc1CS(=O)c1nc2ccccc2[nH]1 (stereo unspecified)	inactive
O=Nc1c(-c2c(O)[nH]c3cc(Br)ccc23)[nH]c2ccccc12	15.8 µM (active)
CC1(C)C(=O)N(CCN2CCC(C(=O)c3ccc(F)cc3)CC2)c2ccccc21	inactive
c1cnc2cc3c(cc2n1)C1CNCC3C1	inactive
O=C1c2c(O)cc(O)cc2OC(c2ccc(O)c(O)c2)C1O (stereo unspecified)	inactive
CCOC(=O)C(C)Oc1cccc2c(=O)n(CC(=O)Nc3ccc4c(c3)OCCO4)ccc12 (stereo unspecified)	inactive
NCCCCNCCCN	inactive
O=c1ccc2ccc(O)c(O)c2o1	inactive
COc1ccccc1N1CCN(CCN(C(=O)C2CCCCC2)c2ccccn2)CC1	inactive
Cc1cc(Cl)ccc1OCCCC(=O)NO	inactive

SMILES	Potency
CNC[C@H](O)c1ccc(O)c(O)c1	inactive
O=C(CCc1ccc(O)cc1)c1c(O)cc(O)cc1O	inactive
NNc1nncc2ccccc12	inactive
O=C(O)c1cccnc1Nc1cccc(C(F)(F)F)c1	inactive
C[C@@H](N)C1CCC(C(=O)Nc2ccncc2)CC1 (stereo partly specified)	inactive
Cc1cccc(C#Cc2ccccc2)n1	inactive
CC(=O)NC[C@H]1CN(c2ccc(N3CCOCC3)c(F)c2)C(=O)O1	inactive
COc1ccc2cc([C@H](C)C(=O)O)ccc2c1	inactive
C[C@H](Cc1ccc(O)c(O)c1)[C@@H](C)Cc1ccc(O)c(O)c1	inactive
Cc1cc(O)c2c(c1)C(=O)c1cc(O)cc(O)c1C2=O	inactive
CC(=O)N1CCN(c2ccc(OC[C@H]3CO[C@](Cn4ccnc4)(c4ccc(Cl)cc4Cl)O3)cc2)CC1	inactive
CCOC(=O)C1=C(O)C(=O)N(Cc2ccccc2)C1	inactive
O=c1c(O)c(-c2cc(O)c(O)c(O)c2)oc2cc(O)cc(O)c12	inactive
O=c1c(O)c(-c2ccc(O)cc2O)oc2cc(O)cc(O)c12	inactive
CC1(C)NC(=O)N(c2ccc([N+](=O)[O-])c(C(F)(F)F)c2)C1=O	inactive
